Measurements from PubChem BioAssay (NCATS).
Records with an inconclusive call do not appear. A number with no mark means an inactive call. Activity calls are given as the source filed them. Calls follow the shape of the dose curve; as a rule, active = well fitted cell-killing curve with a large enough effect; inconclusive = small, poorly fitted or top-dose-only effect; inactive = flat fitted curve, though single readings scatter.

assay: Cell Viability - LYMP2-021 (AID 974); details: LYMP2-021 lymphoblastoid cells viability; series mostly up to 92.2 µM; activity change, negative = cytotoxicity: at the top concentration;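 also: compound exposure lasts 24 hours at 37 °C; nearly all actives have a fitted effect of over 55% in size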
From the text: NIH Chemical Genomics Center [NCGC]
NIH Molecular Libraries Screening Centers Network [MLSCN]
National Institutes of Environmental Health Sciences [NIEHS]
National Toxicology Program [NTP]
We have developed a 1536-well cell-based assay for quantitative high throughput screening (qHTS) against a number of cell lines to determine in vitro cytotoxicity of small molecules. This particular assay uses a human lymphoblastoid cell line (LYMP2-021) purchased from Coriell Institute for Medical Research.
NCGC Assay Protocol Summary:
The CellTiter-Glo luminescent cell viability assay (Promega) is a homogeneous method to measure the number of viable cells in culture. The end point readout of this assay is based on quantitation of intracellular ATP, an indicator of metabolic activity, using the luciferase reaction. Luciferase catalyzes the oxidation of beetle Luciferin to oxyluciferin and light in the presence of ATP. The luminescent signal is proportional to amount of ATP present.
Using the CellTiter-Glo luminescent cell viability assay, the amount of cellular ATP was measured in the lymphoblastoid cell line with complete culture medium following compound treatment for 24 hours. The assay was performed in opaque white Kalypsys 1536-well plates. In the screen, tetraoctylammonium bromide was used as positive control. Library compounds were measured for their ability to cause acute toxicity in the cell line, as reflected by a decrease in intracellular ATP levels, in a concentration-dependent manner. […] AC50 values were determined from concentration-response data modeled with the standard Hill equation.
qHTS protocol for CellTiter Glo lymphoblastoid cellular assay
[Step] [Parameter] [Value] [Description]
1. Reagent; 5 uL; 2500 lymphoblastoid cells/well
2. Time; 5 hr; 37 C incubation
4. Controls; 23 nL; Tetraoctylammonium bromide 6.4pM to 92 uM
5. Time; 24 hr; 37 C incubation
6. Reagent; 5 uL; CellTiter Glo reagent
7. Time; 30 min; Room Temperature
8. Detection; Luminescence; Viewlux plate reader
Keywords: cell viability, cytotoxicity, lymphoblastoid cell line, luminescence, NTPHTS, NTPHTS_NCGC, NIEHS, DSSTox, MLSMR, MLSCN, NIH Roadmap, qHTS, NCGC
% is scaled to controls: 0 for no effect and ±100 for the full control effect.

Structure (SMILES)	activity change, negative = cytotoxicity [%]	Potency
CC(C)(C)OOC(C)(C)C	1.51	–
C=CC(N)=O	–	inactive
CC(Cl)Cl	-2.35	–
Nc1ccccc1Cl	-1.94	–
c1nc[nH]n1	-1.73	–
Brc1ccccc1	-1.31	–
Cc1ccc2ccccc2c1	0.148	–
CCOc1ccc(N)cc1	4.32	–
Oc1ccc(Cl)cc1Cl	-5.94	–
CCCCCCCCCc1ccc(O)cc1	-21.6	–
COc1ccc(C=O)cc1OC	-9.12	–
CCSC(=O)Cl	-2.2	–
CC(O)CCl (stereo not given)	0.608	–
C[N+](C)(C)Cc1ccccc1	4.36	–
[O-][Br+2]([O-])O	–	inactive
Clc1nc(Cl)nc(Cl)n1	-9.14	–
O=C=NC1CCCCC1	–	inactive
C=C(Cl)Cl	2.4	–
Cc1cccc([N+](=O)[O-])c1	-2.53	–
Brc1ccc(Oc2cc(Br)c(Br)cc2Br)c(Br)c1	–	inactive

Structure (SMILES)	activity change, negative = cytotoxicity [%]	Potency
COC(=O)NC(=S)Nc1ccccc1NC(=S)NC(=O)OC	-6.14	–
C=C(C)C(=O)OCC1CO1 (stereo not given)	-2.5	–
C=CCOC(=O)c1ccccc1N	-3.46	–
Cc1ccc(O)c(C)c1	1.93	–
CCOP(=S)(OCC)Oc1ccc([N+](=O)[O-])cc1	–	inactive
Clc1cccc(C(Cl)(Cl)Cl)n1	-0.296	–
Cc1ccc([N+](=O)[O-])cc1C	-4.44	–
C[C@H]1CCCC(=O)CCC/C=C/c2cc(O)cc(O)c2C(=O)O1	-23.6	–
CCNc1nc(Cl)nc(NC(C)C)n1	-0.217	–
CCC[CH2][Sn]([Cl])([Cl])[Cl]	3.22	–
COC1=CC(=O)OC(CCc2ccccc2)C1 (stereo not given)	-9.81	–
CCCSC(=O)Cl	-3.91	–
CCCCOCCOP(=O)(OCCOCCCC)OCCOCCCC	-15.2	–
N#CCCCl	–	inactive
CCCCCCCC(=O)Cl	-0.162	–
CCCOC(=O)c1ccccc1C(=O)OCCC	0.875	–
COP(=S)(OC)Oc1ccc([N+](=O)[O-])cc1	-2.81	–
OCC(Br)CBr (stereo not given)	-8.11	–
O=C(Cl)/C=C/C(=O)Cl	-5.88	–
CC(C)(C)OO	–	inactive
